A short description of experiment [1]: qHTS assay to identify small molecule antagonists of the androgen receptor (AR) signaling pathway using the MDA cell line in the presence of 0.5 nM R1881 - cell viability counter screen (AID 1259242). Note: nearly all actives have a fitted effect of over 45% in size. Summed up: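 qHTS format. MDA-kb2 (MMTV-luc, AR/GR responsive) + cpd + 0.5 nM R1881 final, 16 hr 37C/0% CO2 → CellTiter-Fluor 30 min → fluorescence intensity.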
(In general: qHTS replaces the single test concentration by a dilution series.)

For experiment [2], the target named is Androgen receptor (Homo sapiens) (UniProt P10275). In words: qHTS assay to identify small molecule antagonists of the androgen receptor (AR) signaling pathway using the MDA cell line in the presence of 0.5 nM R1881 (AID 1259243). Note: nearly all actives have a fitted effect of over 50% in size. Note: potency is the fitted concentration of half-maximal effect. The method, boiled down:
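Antagonist mode quantitative HTS in MDA-kb2 MMTV-luciferase cells, agonist R1881 at 0.5 nM final, 16 hr exposure at 37C and 0% CO2, luminescent detection.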

Experiment [3] can be described thus: qHTS assay to identify small molecule HDAC inhibitors (AID 1259364).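 Note: wild-type HCT-116 cells with endogenous class I/II HDAC activity; top concentration of the series differs between compounds; nearly all actives have a fitted effect of over 45% in size.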 Summed up:
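Quantitative high-throughput format: overnight-seeded HCT-116 cells got compounds for 2 hr at 37C; HDAC-Glo I/II reagent added, 30 min RT, luminescence measured.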

The nature of experiment [4]: qHTS assay to identify small molecule HDAC inhibitors - cell viability counter screen (AID 1259365). Note: series mostly up to about 92 µM; nearly all actives have a fitted effect of over 50% in size. Summed up: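 Cytotoxicity was gauged in wild-type HCT-116 cells after a brief 2hr treatment with DMSO-dissolved compounds at 37C and 5% CO2, using CellTiter-Glo luminescence developed for 30min at room temperature.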
A short description of experiment [5]: qHTS assay to identify small molecule agonists of the sonic hedgehog signaling (Shh) pathway - cell viability counter screen (AID 1259366). Note: nearly all actives have a fitted effect of over 50% in size. Summed up: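 Stable Gli1-Luc NIH/3T3 clone, 2,000 cells/well. Compound exposure 24hr at 37C. Read-out: CellTiter-Fluor fluorescence.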
A short description of experiment [6]: qHTS assay to identify small molecule antagonists of the sonic hedgehog signaling (Shh) pathway - cell viability counter screen (AID 1259367). Note: nearly all actives have a fitted effect of over 55% in size. The method, boiled down:
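Conditioned medium drove Shh signaling in 3T3 Gli1-Luc cells exposed to compounds at 37C and 5% CO2. Viability was determined from CellTiter-Fluor fluorescence, with reagent incubated 1 hr after 23 hr of treatment.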

Experiment [7] is described as follows: qHTS assay to identify small molecule agonists of the sonic hedgehog signaling (Shh) pathway (AID 1259368; calls by dose curve;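 note: NIH/3T3-derived 3T3Gli1-Luc cells carrying a stable Gli1-driven firefly luciferase reporter; series mostly up to about 92 µM; nearly all actives have a fitted effect of over 15% in size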). Summed up: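 Quantitative high-throughput format using a Gli1-driven firefly luciferase reporter line derived from NIH/3T3 cells. After a 24 hr compound treatment at 37 C and 5% CO2, luminescence reported Gli1 response element activity.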
A short description of experiment [8]: qHTS assay to identify small molecule antagonists of the sonic hedgehog signaling (Shh) pathway (AID 1259369; calls by dose curve; note: nearly all actives have a fitted effect of over 45% in size). Summed up:
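Stable Gli1-Luc reporter NIH/3T3 clone; quantitative HTS in stimulated mode with conditioned medium. Luminescence measured after 24hr compound treatment at 37 C.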

For experiment [9], the target named is Estrogen receptor beta (Homo sapiens) (UniProt Q92731). The experiment can be described thus: qHTS assay to identify small molecule agonists of the estrogen receptor beta (ER-beta) signaling pathway (AID 1259377; active = well fitted activation curve with a large enough effect in the signal ratio in the repeat runs, not every such curve was filed as active; the % refers to the signal ratio). Summed up: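 Measured by fluorescence intensity from a B/G FRET beta-lactamase substrate (2 h, room temperature) in ER-beta-UAS-bla HEK293T cells treated with DMSO-dissolved compounds for 16 hr at 37C and 5% CO2.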
Estrogen receptor beta (Homo sapiens), sequence (Q92731 whole entry, looked up): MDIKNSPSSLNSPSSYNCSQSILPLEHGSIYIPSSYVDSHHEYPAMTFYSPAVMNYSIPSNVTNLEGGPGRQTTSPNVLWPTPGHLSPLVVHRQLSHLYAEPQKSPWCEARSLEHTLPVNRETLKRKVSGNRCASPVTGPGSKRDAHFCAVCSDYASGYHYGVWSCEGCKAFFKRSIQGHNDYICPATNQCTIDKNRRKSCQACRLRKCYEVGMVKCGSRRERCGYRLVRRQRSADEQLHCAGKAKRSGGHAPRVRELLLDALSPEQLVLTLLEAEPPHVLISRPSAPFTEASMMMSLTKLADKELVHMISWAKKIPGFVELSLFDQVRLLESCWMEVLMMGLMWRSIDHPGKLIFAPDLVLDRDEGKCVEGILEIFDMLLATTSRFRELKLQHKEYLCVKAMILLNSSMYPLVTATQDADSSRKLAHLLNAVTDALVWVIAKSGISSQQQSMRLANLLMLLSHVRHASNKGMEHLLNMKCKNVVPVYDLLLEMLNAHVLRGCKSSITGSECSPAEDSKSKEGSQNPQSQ

For experiment [10] the target is unchanged. In words: qHTS assay to identify small molecule antagonists of the estrogen receptor beta (ER-beta) signaling pathway (AID 1259378; active = well fitted inhibition curve with a large enough effect in the signal ratio in the repeat runs, not every such curve was filed as active; the % refers to the signal ratio). Summed up:
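ER-beta-UAS-bla HEK293T (GripTite) cells in 2% charcoal-stripped FBS medium were preincubated 6 hr at 37C, dosed with compound, then stimulated with 1 nM E2 (final) for 16 hr; beta-lactamase reporter read by B/G FRET fluorescence after 2 hr substrate loading.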

Experiment [11] is described as follows: qHTS assay to identify small molecule agonists of the androgen receptor (AR) signaling pathway in the presence of an antagonist - cell viability counter screen (AID 1259379).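 Note: MDA-kb2 human breast cancer cells carrying an MMTV luciferase reporter; series mostly up to about 92 µM; nearly all actives have a fitted effect of over 25% in size.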 The method, boiled down: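 Nilutamide-containing (3.0uM final) MDA-kb2 cultures, 3,000 cells/well, were treated with compounds across 15 concentrations. After 16 hr at 37C with no CO2, cell viability was determined by CellTiter-Fluor fluorescence in the luciferase assay wells.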

Experiment [12] is described as follows: qHTS assay to identify small molecule agonists of the estrogen receptor beta (ER-beta) signaling pathway - cell viability counter screen (AID 1259380). Note: nearly all actives have a fitted effect of over 30% in size. Note: potency is the fitted concentration of half-maximal effect. The method, boiled down:
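Steps: plate ER-beta-UAS-bla HEK293T cells, rest 6 hr; add compounds in DMSO; incubate 16 hr at 37C, 5% CO2; add FRET substrate 2 hr; add CellTiter-Glo, wait 30 min at room temperature; read luminescence.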

The target in experiment [13] is Androgen receptor (Homo sapiens) (UniProt P10275). The experiment can be described thus: qHTS assay to identify small molecule agonists of the androgen receptor (AR) signaling pathway in the presence of an antagonist (AID 1259381; calls by dose curve; note: nearly all actives have a fitted effect of over 15% in size). Summed up: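 Reporter-gene luminescence from MDA-kb2 cells exposed 16hr at 37C (0% CO2) to 15-point compound titrations with 3.0uM final nilutamide as AR antagonist.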
Androgen receptor (Homo sapiens), sequence (P10275 whole entry, looked up): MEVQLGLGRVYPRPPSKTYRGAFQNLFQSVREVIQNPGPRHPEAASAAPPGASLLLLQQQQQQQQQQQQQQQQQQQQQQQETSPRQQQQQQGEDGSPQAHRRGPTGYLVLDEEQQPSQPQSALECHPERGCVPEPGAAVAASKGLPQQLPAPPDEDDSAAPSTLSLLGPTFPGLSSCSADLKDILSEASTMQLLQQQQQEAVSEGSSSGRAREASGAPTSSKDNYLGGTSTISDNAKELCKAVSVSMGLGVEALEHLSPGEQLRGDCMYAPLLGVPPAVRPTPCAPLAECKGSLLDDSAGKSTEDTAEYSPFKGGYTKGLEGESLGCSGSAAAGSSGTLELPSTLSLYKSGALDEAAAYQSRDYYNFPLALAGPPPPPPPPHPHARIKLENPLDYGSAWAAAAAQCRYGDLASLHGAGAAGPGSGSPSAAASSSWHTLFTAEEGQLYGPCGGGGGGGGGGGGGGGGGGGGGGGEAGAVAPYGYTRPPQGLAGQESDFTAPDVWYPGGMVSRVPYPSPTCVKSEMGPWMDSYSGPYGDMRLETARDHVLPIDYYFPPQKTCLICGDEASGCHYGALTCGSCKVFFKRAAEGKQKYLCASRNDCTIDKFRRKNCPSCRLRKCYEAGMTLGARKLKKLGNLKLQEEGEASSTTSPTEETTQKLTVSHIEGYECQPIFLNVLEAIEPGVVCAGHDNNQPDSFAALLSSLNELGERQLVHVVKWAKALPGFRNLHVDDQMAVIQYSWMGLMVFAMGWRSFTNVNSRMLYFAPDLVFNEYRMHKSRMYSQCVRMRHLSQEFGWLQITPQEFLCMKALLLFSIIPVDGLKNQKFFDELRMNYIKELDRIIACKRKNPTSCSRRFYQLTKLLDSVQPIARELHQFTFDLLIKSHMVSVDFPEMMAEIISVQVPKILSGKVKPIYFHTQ

Experiment [14] can be described thus: qHTS assay to identify small molecule antagonists of the estrogen receptor beta (ER-beta) signaling pathway - cell viability counter screen (AID 1259382). Note: series mostly up to about 92 µM; nearly all actives have a fitted effect of over 55% in size. Summed up:
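Viability is scored by CellTiter-Glo luminescence (30 min, room temperature) in ER-beta-UAS-bla HEK293T wells already read for reporter fluorescence. Compound exposure lasts 16 hr at 37C alongside 1nM 17-beta-estradiol in charcoal-stripped serum medium.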

A short description of experiment [15]: qHTS assay to identify small molecule agonists or antagonists of the thyroid stimulating hormone receptor (TSHR) signaling pathway - wild type cell line counter screen (AID 1259384; calls by dose curve). Summed up: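 Wild-type HEK293 cells were plated 18 h at 37 C/5% CO2, pin-dosed with compound plus Ro20-1724 medium, held 30 min at room temperature, then given cAMP-d2 and anti-cAMP-cryptate; fluorescence was read after 1 h. Fifteen concentrations, triplicate.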

The target of experiment [16] is Thyrotropin receptor (Homo sapiens) (UniProt P16473). In words: qHTS assay to identify small molecule antagonists of the thyroid stimulating hormone receptor (TSHR) signaling pathway (AID 1259385; calls by dose curve; note: nearly all actives have a fitted effect of over 20% in size). The method, boiled down: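 TSHR-HEK293 cells were plated and held 18 h at 37C/5% CO2, then given compound plus Ro20-1724 and stimulated with TSH at 1.5 ng/mL final. After 30 min at room temperature, cAMP was detected with cAMP-d2/anti-cAMP-cryptate (1 h) by fluorescence.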
Thyrotropin receptor (Homo sapiens), sequence (P16473 whole entry, looked up): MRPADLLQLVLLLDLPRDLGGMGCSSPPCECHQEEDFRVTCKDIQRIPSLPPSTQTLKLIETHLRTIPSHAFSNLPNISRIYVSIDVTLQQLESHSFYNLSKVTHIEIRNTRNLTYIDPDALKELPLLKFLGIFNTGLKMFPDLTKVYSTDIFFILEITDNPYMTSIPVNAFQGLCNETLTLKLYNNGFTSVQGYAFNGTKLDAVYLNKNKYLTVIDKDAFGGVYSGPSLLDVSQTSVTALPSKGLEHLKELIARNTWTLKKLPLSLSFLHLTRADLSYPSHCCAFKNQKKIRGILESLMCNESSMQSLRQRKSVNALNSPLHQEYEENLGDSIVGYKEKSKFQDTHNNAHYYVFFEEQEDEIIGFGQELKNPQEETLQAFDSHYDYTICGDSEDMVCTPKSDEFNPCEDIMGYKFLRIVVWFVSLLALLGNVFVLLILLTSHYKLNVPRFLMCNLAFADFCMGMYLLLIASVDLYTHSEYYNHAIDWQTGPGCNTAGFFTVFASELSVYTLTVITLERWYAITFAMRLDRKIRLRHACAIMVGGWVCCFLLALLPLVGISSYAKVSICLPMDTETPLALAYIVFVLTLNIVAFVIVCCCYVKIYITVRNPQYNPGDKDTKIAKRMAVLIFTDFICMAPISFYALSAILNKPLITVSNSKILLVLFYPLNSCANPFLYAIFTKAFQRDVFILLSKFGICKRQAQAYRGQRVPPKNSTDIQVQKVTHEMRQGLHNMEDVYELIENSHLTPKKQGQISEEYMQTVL

The nature of experiment [17]: qHTS assay to identify small molecule agonists of the estrogen receptor alpha (ER-alpha) signaling pathway in the presence of an antagonist - cell viability counter screen (AID 1259386).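 Note: series mostly up to about 92 µM; cells exposed to compounds for 22 h at 37 °C before the viability read; nearly all actives have a fitted effect of over 30% in size.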 Summed up: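 In this counter screen, compound effects on VM7Luc4E2 viability were tested in the presence of the antagonist ICI-182,780 at 10.0nM final. Compounds were dosed at 15 concentrations, exposure lasted 22hr, and the CellTiter-Fluor signal was read.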

The target in experiment [18] is Estrogen receptor (Homo sapiens) (UniProt P03372). The experiment can be described thus: qHTS assay to identify small molecule antagonists of the estrogen receptor alpha (ER-alpha) signaling pathway using the BG1 cell line in the presence of 0.1 nM 17-beta-estradiol (AID 1259244). Note: nearly all actives have a fitted effect of over 50% in size. The method, boiled down: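 Reporter is a stably transfected luciferase under four estrogen responsive elements in VM7Luc4E2 cells expressing native full-length ER-alpha; inhibition of 0.1 nM (final) 17beta-estradiol-driven signal over 22 h is read by luminescence.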
Estrogen receptor (Homo sapiens), sequence (P03372 whole entry, looked up): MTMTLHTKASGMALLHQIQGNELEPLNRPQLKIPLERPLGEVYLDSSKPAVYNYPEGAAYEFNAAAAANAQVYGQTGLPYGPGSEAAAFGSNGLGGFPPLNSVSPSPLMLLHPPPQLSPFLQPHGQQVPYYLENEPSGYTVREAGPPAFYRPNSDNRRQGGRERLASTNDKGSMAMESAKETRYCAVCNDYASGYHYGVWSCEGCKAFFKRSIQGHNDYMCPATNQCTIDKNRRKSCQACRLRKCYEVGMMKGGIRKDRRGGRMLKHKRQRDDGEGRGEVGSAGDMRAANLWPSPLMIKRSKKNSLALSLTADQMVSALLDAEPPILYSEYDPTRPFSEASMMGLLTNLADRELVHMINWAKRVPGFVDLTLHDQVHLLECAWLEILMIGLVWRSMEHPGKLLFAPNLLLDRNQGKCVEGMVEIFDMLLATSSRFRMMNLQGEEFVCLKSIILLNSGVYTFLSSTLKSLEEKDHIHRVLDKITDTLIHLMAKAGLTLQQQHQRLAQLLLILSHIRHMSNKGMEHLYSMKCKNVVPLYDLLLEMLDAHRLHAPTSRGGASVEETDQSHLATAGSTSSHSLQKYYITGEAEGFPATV

Experiment [19] in a line: qHTS assay to identify small molecule phospholipidosis (PLD) inducers (AID 1259344; active = well fitted curve in the direction sought with a large enough effect; an effect the other way counts as inactive or inconclusive). Summed up: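 After 4 h attachment on collagen I, HepG2 cells were dosed with compound alongside LipidTOX Red, kept 24 h at 37 C, fixed, and imaged for lamellar phospholipid pits.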
In experiment [20] the target is Estrogen receptor (Homo sapiens) (UniProt P03372). In words: qHTS assay to identify small molecule agonists of the estrogen receptor alpha (ER-alpha) signaling pathway in the presence of an antagonist (AID 1259383; calls by dose curve; note: top concentration of the series differs between compounds; nearly all actives have a fitted effect of over 15% in size). The method, boiled down: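 Readout was ERE-driven luciferase luminescence in VM7Luc4E2 cells, which express full-length ER-alpha endogenously. Compounds were tested at 15 concentrations for 22hr alongside 10.0nM ICI-182,780 (final concentration).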

Consider 7 compounds from PubChem BioAssay (Tox21).

A number with no mark means an inactive call. Records with an inconclusive call do not appear. Active and inactive are the calls of the source. Unless noted, calls come from the whole dose curve; as a rule, active = well fitted curve in the direction sought with a large enough effect in the repeat runs; inconclusive = weak or mixed curves; inactive = no such curve, though single readings can be large; an effect the other way counts as inactive or inconclusive.
% is set by controls: 0 for no effect and ±100 for the full control effect.

As to `Cc1cnc[nH]1`, the outcome in experiment [1], in [4], in [7] and in [9] was inactive. The Potency entry in experiment [2], in experiment [3], in experiment [5], in experiment [6], in experiment [8] and in experiment [10] was “inactive” throughout. The Potency result in experiment [11], in experiment [12], in experiment [13], in [14], in [15] and in [16] was “inactive” each time. Also, the Potency entry in [17] was “inactive”.

Turning to `O=NN1CCCCC1`, the outcome in experiment [1], in experiment [4], in experiment [7] and in [9] was inactive. Besides, the Potency entry in experiment [2], in experiment [3], in experiment [5], in experiment [6], in experiment [8] and in [10] was “inactive” throughout. For the same compound, the Potency entry in experiment [11], in experiment [12], in experiment [13], in experiment [14], in experiment [15] and in experiment [16] was “inactive” in each case. In experiment [17], the Potency result is “inactive”.

For the compound `c1cc2c(c(N3CCNCC3)c1)OCCO2`, the result in [1], in experiment [19], in experiment [4], in experiment [7] and in [9] was inactive. The Potency result in [2], in experiment [18], in experiment [3], in experiment [5], in experiment [6] and in experiment [8] was “inactive” throughout. Besides, the Potency result in experiment [10], in experiment [11], in [12], in [13], in experiment [14] and in experiment [20] was “inactive” throughout. The Potency result in [15], in experiment [16] and in [17] was “inactive” throughout.

For `CCC(=O)c1ccccc1`, the outcome in experiment [1], in experiment [4], in experiment [7] and in [9] was inactive. The Potency entry in [2], in experiment [18], in [3], in [5], in [8] and in [10] was “inactive” each time. Moreover, the Potency result in [11], in experiment [12], in experiment [13], in experiment [14], in [20] and in experiment [15] was “inactive” in each case. Besides, the Potency entry in [16] and in experiment [17] was “inactive” throughout.

`COc1ncc(F)c2nc(S(=O)(=O)Nc3c(F)cccc3F)nn12`: the result in experiment [1], in experiment [4], in experiment [7] and in [9] was inactive. In addition, the Potency result in [2], in experiment [18], in [3], in experiment [5], in [6] and in experiment [8] was “inactive” in each case. The Potency result in [10], in experiment [11], in [12], in experiment [13], in [14] and in experiment [20] was “inactive” in each case. The Potency result in experiment [15], in experiment [16] and in [17] was “inactive” each time.

In the case of `CC1=C(C(=O)O)N2C(=O)[C@@H](N)[C@H]2SC1`, the viability change, negative = cytotoxic in experiment [1] is 2.31% [at 19 µM]; in [5] it was -3.69% [at 19 µM]. The activity, negative = inhibition in [2] is 15.5% [at 19 µM]; in experiment [10], 20.1% [at 19 µM]. The activity change, negative = inhibition in experiment [18] is 0.965% [at 19 µM]; in experiment [3] it was 5.61% [at 19 µM]; in [8], -0.41% [at 19 µM]; in [16] it was 2.26% [at 19 µM]. Moreover, the activity change, negative = cytotoxicity in [4] was 3.22% [at 19 µM]; in experiment [11] it was -2.71% [at 19 µM]; in [12] it was 7.09% [at 19 µM]; in experiment [14], 15.3% [at 19 µM]. Also, the activity change in experiment [7] is 0.0682% [at 18.9 µM]. Also, the activation in experiment [9] was 1.69% [at 19 µM]; in experiment [13], -0.0648% [at 19 µM]; in experiment [20], 0.456% [at 19 µM]. The cAMP activity change in experiment [15] was 2.64% [at 18.9 µM, active compounds read high].

On to `COc1ccc2c(c1OC)CN1CCc3cc4c(cc3C1C2)OCO4` (stereo not drawn), for which the outcome in experiment [1], in [19], in experiment [4] and in experiment [7] was inactive. In addition, the Potency in experiment [2] is 26.6 µM (active); in experiment [12] it was 9.44 µM (active). The Potency result in [3], in experiment [5], in [6], in [11], in experiment [13] and in [14] was “inactive” throughout. In addition, the Potency entry in experiment [20], in experiment [15] and in experiment [16] was “inactive” in each case.
